Experimental data published in the supplement of paper PMC10849652.
Of roughly 8,800 targets only a part is listed; those with a hit were picked by preference. About 0.5% of all pairs of compound and target were hits.

Assays:
Assay in all cases: log2 fold change, soluble protein after heating vs DMSO (PISA); higher = thermal stabilisation; K562 lysate, 10 uM; active = over 0.2 and 3.5 SD of the protein, either way, in both replicates (recomputed)
vemurafenib = compound: CCCS(=O)(=O)Nc1ccc(F)c(C(=O)c2c[nH]c3ncc(-c4ccc(Cl)cc4)cc23)c1F [vemurafenib]
In short: (§1)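 Following dounce homogenisation of K562 pellets in PBS pH 7.4 with 1 mM MgCl2, crude extract at 1 mg/mL protein was incubated for 30 min with 10 μM compound. Aliquots were then heated for 3 min over 48°C-58°C and pooled, NP-40 was added to 0.5% at 4°C, and soluble protein was recovered as the supernatant at 21,000xg for 90 min. Channel-sum-equalised TMTpro 16plex LC-MS/MS quantified this protein. Each value, from duplicates, is a log-two fold change in thermal stability relative to solvent controls.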

[1] = compound: CCCS(=O)(=O)Nc1ccc(F)c(C(=O)c2c[nH]c3ncc(Cl)cc23)c1F
In short: as §1

barasertib = compound: CCN(CCCOc1ccc2c(Nc3cc(CC(=O)Nc4cccc(F)c4)[nH]n3)ncnc2c1)CCOP(=O)(O)O [barasertib]
In short: as §1

[2] = compound: CC[C@@H]1C(=O)N(C)c2cnc(Nc3ccc(C(=O)NC4CCN(C)CC4)cc3OC)nc2N1C1CCCC1
In short: as §1

volasertib = compound: CC[C@@H]1C(=O)N(C)c2cnc(Nc3ccc(C(=O)N[C@H]4CC[C@H](N5CCN(CC6CC6)CC5)CC4)cc3OC)nc2N1C(C)C [volasertib]
In short: as §1

[3] = compound: CCn1c(C(=O)N(C2CC2)C2CC2)cc2c3c(ncn3C)c(Nc3cc(C)n(C)n3)nc21
In short: as §1

[4] = compound: CCn1cc(-c2ccnc3[nH]c(-c4cccc(CN(C)C)c4)cc23)c(-c2ccc(NC(=O)N(C)C)cc2)n1
In short: as §1

[5] = compound: CN1CCC(CNc2ccc3ncc(-c4cccc(OC(F)(F)F)c4)n3n2)CC1
In short: as §1

saracatinib = compound: CN1CCN(CCOc2cc(OC3CCOCC3)c3c(Nc4c(Cl)ccc5c4OCO5)ncnc3c2)CC1 [saracatinib]
In short: as §1

sotrastaurin = compound: CN1CCN(c2nc(C3=C(c4c[nH]c5ccccc45)C(=O)NC3=O)c3ccccc3n2)CC1 [sotrastaurin]
In short: as §1

alvocidib = compound: CN1CC[C@H](c2c(O)cc(O)c3c(=O)cc(-c4ccccc4Cl)oc23)[C@H](O)C1 [alvocidib]
In short: as §1

Tubastatin A = compound: CN1CCc2c(c3ccccc3n2Cc2ccc(C(=O)NO)cc2)C1 [Tubastatin A]
In short: as §1

[6] = compound: CNC(=O)C1=CC=CC=C1NC2=NC(=NC=C2Cl)NC3=C(C=C(C=C3)N4CCOCC4)OC
In short: as §1

defactinib = compound: CNC(=O)c1ccc(Nc2ncc(C(F)(F)F)c(NCc3nccnc3N(C)S(C)(=O)=O)n2)cc1 [defactinib]
In short: as §1

[7] = compound: CNc1nc(-c2ccc3c(N)n[nH]c3c2)cc(N2C[C@@H](C(=O)NC3CCCCC3)CC[C@H]2C)n1
In short: as §1

encorafenib = compound: COC(=O)N[C@@H](C)CNc1nccc(-c2cn(C(C)C)nc2-c2cc(Cl)cc(NS(C)(=O)=O)c2F)n1 [encorafenib]
In short: as §1

[8] = compound: COC(=O)[C@H](CCSC)NC(=O)C1=C(C=C(C=C1)NC[C@H](CS)N)C2=CC=CC=C2
In short: as §1

alisertib = compound: COc1cc(Nc2ncc3c(n2)-c2ccc(Cl)cc2C(c2c(F)cccc2OC)=NC3)ccc1C(=O)O [alisertib]
In short: as §1

[9] = compound: COc1cc2nc(-c3cc(F)ccc3O)nc(N[C@@H]3CNC[C@H]3C(C)(C)O)c2cc1OC
In short: as §1

gefitinib = compound: COc1cc2ncnc(Nc3ccc(F)c(Cl)c3)c2cc1OCCCN1CCOCC1 [gefitinib]
In short: as §1

Measured: log2 fold change

MRPL53 (UniProt Q96EL3)
active: [8] -0.226
inactive: vemurafenib -0.006 | [1] -0.01 | barasertib 0.032 | [2] 0.069 | volasertib 0.057 | [3] -0.017 | [4] 0.013 | [5] -0.019 | saracatinib -0.003 | sotrastaurin -0.021 | alvocidib 0.005 | Tubastatin A -0.048 | [6] -0.02 | defactinib 0.051 | [7] -0.048 | encorafenib -0.036 | alisertib 0.049 | [9] 0 | gefitinib -0.048

MT-CYB (UniProt P00156)
active: [4] -0.993 | [5] 0.521
inactive: vemurafenib 0.004 | [1] -0.03 | barasertib -0.054 | [2] 0 | volasertib 0.056 | [3] -0.097 | saracatinib 0.047 | sotrastaurin 0.027 | alvocidib -0.326 | Tubastatin A 0.078 | [6] -0.027 | defactinib 0.091 | [7] 0.129 | encorafenib 0.036 | [8] -0.093 | alisertib -0.131 | [9] 0.062 | gefitinib 0.102

NPLOC4 isoform 2 (UniProt Q8TAT6)
inactive: vemurafenib -0.011 | [1] 0.025 | barasertib -0.019 | [2] 0.025 | volasertib -0.011 | [3] -0.016 | [4] -0.066 | [5] 0.007 | saracatinib 0.004 | sotrastaurin -0.005 | alvocidib -0.06 | Tubastatin A 0.013 | [6] 0.019 | defactinib -0.007 | [7] 0.043 | encorafenib 0.021 | [8] 0.016 | alisertib 0.004 | [9] -0.007 | gefitinib -0.018

NOSIP (UniProt Q9Y314)
Chain of UniProt Q9Y314 (Q9Y314 whole entry, looked up): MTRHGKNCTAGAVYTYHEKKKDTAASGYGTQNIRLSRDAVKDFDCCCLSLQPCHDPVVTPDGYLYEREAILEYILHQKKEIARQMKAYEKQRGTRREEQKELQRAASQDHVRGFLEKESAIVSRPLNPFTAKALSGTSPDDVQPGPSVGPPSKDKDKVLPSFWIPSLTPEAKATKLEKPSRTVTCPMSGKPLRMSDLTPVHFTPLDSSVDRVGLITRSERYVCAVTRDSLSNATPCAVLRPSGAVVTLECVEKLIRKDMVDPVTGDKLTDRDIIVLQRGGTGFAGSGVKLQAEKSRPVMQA
inactive: vemurafenib -0.008 | [1] 0.034 | barasertib 0.012 | [2] 0.017 | volasertib -0.035 | [3] -0.005 | [4] -0.013 | [5] 0.016 | saracatinib 0.008 | sotrastaurin -0.014 | alvocidib -0.02 | Tubastatin A -0.156 | [6] 0.018 | defactinib 0.05 | [7] 0.004 | encorafenib 0.014 | [8] 0.02 | alisertib -0.016 | [9] 0.015 | gefitinib -0.049

NUCB2 (UniProt P80303)
Chain of UniProt P80303 (P80303 whole entry, looked up): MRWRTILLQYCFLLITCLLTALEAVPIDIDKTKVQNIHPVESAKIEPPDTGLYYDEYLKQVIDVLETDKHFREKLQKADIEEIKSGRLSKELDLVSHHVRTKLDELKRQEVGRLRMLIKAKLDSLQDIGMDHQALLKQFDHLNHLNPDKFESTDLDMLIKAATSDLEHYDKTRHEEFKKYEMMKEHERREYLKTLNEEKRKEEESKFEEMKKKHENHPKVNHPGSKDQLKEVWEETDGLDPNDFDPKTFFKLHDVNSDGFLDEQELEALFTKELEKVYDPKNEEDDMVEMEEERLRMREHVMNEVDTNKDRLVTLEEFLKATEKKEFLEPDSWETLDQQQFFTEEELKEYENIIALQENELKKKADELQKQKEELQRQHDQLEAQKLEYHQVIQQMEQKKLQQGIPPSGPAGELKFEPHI
inactive: vemurafenib 0.01 | [1] -0.009 | barasertib -0.004 | [2] 0.052 | volasertib 0.022 | [3] -0.008 | [5] -0.084 | saracatinib 0.015 | sotrastaurin -0.026 | alvocidib 0.061 | Tubastatin A 0.036 | [6] 0.007 | defactinib -0.039 | [7] 0.005 | encorafenib 0.001 | [8] -0.027 | alisertib 0.003 | [9] 0.014 | gefitinib 0.004
active: [4] 0.338

NFATC1 (UniProt O95644)
Chain of UniProt O95644 (O95644 whole entry, looked up): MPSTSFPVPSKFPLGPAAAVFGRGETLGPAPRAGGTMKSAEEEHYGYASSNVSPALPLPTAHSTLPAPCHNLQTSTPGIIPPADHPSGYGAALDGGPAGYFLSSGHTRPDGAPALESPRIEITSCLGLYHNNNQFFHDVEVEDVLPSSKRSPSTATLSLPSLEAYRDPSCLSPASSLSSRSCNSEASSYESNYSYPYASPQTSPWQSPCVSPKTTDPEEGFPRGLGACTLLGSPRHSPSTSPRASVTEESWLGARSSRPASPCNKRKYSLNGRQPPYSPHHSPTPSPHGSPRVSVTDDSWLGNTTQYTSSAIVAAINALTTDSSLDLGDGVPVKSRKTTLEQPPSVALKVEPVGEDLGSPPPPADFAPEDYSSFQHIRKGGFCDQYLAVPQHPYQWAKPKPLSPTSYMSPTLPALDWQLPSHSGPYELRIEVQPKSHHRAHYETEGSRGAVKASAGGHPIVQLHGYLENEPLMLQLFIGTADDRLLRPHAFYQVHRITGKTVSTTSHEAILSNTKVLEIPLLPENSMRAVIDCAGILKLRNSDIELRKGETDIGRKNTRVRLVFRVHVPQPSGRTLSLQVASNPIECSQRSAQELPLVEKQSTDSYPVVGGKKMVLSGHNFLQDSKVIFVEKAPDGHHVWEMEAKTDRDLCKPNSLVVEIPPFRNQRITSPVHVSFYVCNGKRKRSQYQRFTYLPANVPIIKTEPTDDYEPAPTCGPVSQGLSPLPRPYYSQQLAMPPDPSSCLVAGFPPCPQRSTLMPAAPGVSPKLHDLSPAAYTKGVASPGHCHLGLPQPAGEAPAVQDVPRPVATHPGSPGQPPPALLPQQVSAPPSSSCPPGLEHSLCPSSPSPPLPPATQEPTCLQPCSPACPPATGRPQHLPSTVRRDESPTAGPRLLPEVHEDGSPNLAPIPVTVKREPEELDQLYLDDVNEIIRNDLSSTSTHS
inactive: vemurafenib 0.004 | [1] 0.058 | barasertib -0.015 | [2] 0.001 | volasertib 0 | [3] 0.007 | [4] -0.118 | [5] 0.064 | saracatinib 0.042 | sotrastaurin 0 | alvocidib -0.024 | Tubastatin A -0.138 | [6] 0.124 | defactinib -0.012 | [7] -0.031 | encorafenib -0.071 | [8] 0.048 | alisertib -0.025 | [9] 0.001 | gefitinib 0.027

NTMT1 (UniProt Q9BV86)
Chain of UniProt Q9BV86 (Q9BV86 whole entry, looked up): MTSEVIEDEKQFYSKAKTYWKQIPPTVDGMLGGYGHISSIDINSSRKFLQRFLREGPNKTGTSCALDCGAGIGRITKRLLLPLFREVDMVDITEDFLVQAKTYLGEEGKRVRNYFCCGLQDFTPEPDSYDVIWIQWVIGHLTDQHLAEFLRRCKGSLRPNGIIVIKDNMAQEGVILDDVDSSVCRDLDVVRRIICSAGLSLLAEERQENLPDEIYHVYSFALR
inactive: vemurafenib 0.023 | [1] 0.026 | barasertib 0.026 | [2] -0.029 | volasertib -0.024 | [3] 0.015 | [4] 0.055 | [5] -0.101 | saracatinib 0.008 | sotrastaurin 0.056 | alvocidib 0.047 | Tubastatin A -0.175 | [6] 0.018 | defactinib 0.065 | [7] 0.023 | encorafenib -0.006 | [8] 0.166 | alisertib -0.007 | [9] -0.016 | gefitinib 0.057

NAP1L5 (UniProt Q96NT1)
Chain of UniProt Q96NT1 (Q96NT1 whole entry, looked up): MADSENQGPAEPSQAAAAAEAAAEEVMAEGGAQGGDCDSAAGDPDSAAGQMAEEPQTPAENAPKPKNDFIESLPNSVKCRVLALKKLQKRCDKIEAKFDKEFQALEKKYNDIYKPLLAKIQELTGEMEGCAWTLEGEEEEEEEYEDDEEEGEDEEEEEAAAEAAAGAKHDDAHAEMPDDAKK
inactive: vemurafenib -0.094 | [1] 0.005 | barasertib 0.037 | [2] 0.181 | volasertib -0.033 | [3] 0.052 | [5] -0.205 | saracatinib -0.15 | sotrastaurin 0.08 | alvocidib 0.161 | Tubastatin A -0.039 | [6] 0.008 | defactinib -0.032 | [7] -0.082 | encorafenib 0.01 | [8] -0.047 | alisertib 0.021 | [9] -0.039 | gefitinib 0.02
active: [4] 0.62

ORC3 isoform 2 (UniProt Q9UBD5)
inactive: vemurafenib 0.016 | [1] -0.008 | barasertib 0.022 | [2] -0.036 | volasertib -0.059 | [3] -0.006 | [4] -0.063 | [5] -0.018 | saracatinib -0.001 | sotrastaurin 0.027 | alvocidib 0.006 | Tubastatin A -0.155 | [6] 0.007 | defactinib 0.022 | [7] 0.035 | encorafenib 0.02 | [8] 0.15 | alisertib 0.001 | [9] -0.009 | gefitinib -0.019

OGFOD2 (UniProt Q6N063)
Chain of UniProt Q6N063 (Q6N063 whole entry, looked up): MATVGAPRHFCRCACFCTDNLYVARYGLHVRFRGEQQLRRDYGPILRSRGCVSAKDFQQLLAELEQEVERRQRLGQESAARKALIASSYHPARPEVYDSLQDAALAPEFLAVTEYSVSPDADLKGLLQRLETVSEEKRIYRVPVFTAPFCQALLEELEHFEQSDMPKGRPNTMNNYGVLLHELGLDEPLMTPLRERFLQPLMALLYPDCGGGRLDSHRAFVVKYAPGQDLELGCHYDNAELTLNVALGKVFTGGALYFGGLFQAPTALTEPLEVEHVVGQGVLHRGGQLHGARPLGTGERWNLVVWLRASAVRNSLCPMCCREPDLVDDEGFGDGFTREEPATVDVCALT
active: [8] 0.223
inactive: vemurafenib 0.024 | [1] 0.173 | barasertib 0.005 | [2] -0.147 | volasertib -0.062 | [3] -0.023 | [4] -0.042 | [5] 0.071 | saracatinib -0.047 | sotrastaurin 0.039 | alvocidib 0.029 | Tubastatin A 0.033 | [6] 0.059 | defactinib 0.015 | [7] -0.125 | encorafenib -0.054 | alisertib 0.009 | [9] -0.014 | gefitinib -0.065

OSBP (UniProt P22059)
Chain of UniProt P22059 (P22059 whole entry, looked up): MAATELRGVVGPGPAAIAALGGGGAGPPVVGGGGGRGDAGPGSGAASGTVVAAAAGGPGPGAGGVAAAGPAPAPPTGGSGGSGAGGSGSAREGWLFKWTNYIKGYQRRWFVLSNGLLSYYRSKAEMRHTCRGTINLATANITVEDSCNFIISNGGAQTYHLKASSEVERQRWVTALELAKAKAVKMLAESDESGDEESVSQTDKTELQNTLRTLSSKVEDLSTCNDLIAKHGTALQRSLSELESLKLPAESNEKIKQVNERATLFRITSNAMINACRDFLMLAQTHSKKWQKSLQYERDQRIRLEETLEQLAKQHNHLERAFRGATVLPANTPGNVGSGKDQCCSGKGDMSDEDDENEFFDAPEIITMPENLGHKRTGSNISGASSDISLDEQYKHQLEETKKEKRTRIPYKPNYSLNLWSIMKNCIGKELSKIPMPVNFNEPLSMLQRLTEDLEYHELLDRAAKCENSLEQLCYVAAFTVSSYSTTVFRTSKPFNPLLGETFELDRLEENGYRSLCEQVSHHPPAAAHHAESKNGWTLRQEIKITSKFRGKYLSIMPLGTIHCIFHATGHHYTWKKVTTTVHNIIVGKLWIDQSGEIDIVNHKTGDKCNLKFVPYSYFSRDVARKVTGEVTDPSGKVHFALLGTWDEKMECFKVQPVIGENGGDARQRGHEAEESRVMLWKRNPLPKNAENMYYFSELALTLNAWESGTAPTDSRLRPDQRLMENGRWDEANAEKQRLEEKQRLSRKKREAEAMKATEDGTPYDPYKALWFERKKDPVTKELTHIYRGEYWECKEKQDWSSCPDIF
inactive: vemurafenib -0.052 | [1] -0.007 | barasertib -0.004 | [2] -0.076 | volasertib -0.091 | [3] 0.041 | [4] -0.045 | [5] -0.032 | saracatinib 0.011 | sotrastaurin 0.026 | alvocidib 0 | Tubastatin A 0.06 | [6] -0.193 | defactinib -0.009 | [7] -0.155 | encorafenib 0.017 | [8] 0.001 | alisertib 0.026 | [9] 0.042 | gefitinib -0.045

NCAPD3 (UniProt P42695)
Chain of UniProt P42695 (P42695 whole entry, looked up): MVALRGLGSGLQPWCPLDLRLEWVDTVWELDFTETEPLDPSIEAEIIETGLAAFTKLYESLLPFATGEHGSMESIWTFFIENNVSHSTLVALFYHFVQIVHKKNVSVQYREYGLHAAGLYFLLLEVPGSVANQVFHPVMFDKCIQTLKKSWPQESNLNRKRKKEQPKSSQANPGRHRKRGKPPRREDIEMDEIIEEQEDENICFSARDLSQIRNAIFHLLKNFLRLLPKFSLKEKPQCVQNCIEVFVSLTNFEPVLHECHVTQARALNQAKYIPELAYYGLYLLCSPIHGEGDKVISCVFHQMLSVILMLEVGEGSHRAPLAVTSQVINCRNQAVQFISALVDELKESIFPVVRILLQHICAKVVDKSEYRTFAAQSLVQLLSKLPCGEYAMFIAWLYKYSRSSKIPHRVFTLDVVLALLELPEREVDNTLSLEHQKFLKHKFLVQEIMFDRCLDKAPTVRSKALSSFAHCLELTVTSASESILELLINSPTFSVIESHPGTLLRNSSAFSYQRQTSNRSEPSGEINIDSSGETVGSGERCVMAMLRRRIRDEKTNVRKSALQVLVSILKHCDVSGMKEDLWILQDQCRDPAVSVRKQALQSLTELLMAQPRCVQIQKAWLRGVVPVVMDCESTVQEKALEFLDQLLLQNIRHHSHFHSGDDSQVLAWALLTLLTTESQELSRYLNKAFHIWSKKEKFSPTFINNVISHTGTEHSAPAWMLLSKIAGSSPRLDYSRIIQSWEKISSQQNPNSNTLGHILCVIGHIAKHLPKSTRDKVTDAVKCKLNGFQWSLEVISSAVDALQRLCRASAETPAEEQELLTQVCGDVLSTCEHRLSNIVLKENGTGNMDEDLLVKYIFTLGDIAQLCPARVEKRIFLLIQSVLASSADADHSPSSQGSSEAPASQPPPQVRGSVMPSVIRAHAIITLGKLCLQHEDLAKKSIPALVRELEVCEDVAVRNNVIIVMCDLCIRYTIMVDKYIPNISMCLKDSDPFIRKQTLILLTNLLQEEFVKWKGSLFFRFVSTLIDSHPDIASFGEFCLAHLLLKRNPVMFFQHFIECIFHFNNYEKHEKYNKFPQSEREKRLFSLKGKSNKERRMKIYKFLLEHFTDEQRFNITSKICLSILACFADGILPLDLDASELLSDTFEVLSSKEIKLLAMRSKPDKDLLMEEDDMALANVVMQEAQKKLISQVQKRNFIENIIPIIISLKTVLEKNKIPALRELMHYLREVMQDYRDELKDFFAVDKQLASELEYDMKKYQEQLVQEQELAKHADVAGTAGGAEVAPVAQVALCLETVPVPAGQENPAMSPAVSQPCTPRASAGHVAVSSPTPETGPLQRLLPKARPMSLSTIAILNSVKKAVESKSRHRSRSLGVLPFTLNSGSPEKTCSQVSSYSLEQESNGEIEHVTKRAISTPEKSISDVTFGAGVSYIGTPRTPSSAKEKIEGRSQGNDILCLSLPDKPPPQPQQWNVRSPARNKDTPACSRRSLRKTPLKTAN
inactive: vemurafenib -0.032 | [1] 0.047 | barasertib 0.06 | [2] -0.013 | volasertib -0.088 | [3] 0.035 | [4] 0.068 | [5] -0.015 | saracatinib 0.008 | sotrastaurin 0.003 | alvocidib -0.006 | Tubastatin A -0.224 | [6] 0.017 | defactinib 0.017 | [7] 0.013 | encorafenib 0.037 | [8] -0.018 | alisertib -0.017 | [9] 0 | gefitinib -0.002
